Values joined by “and” are separate entries in the source; they are usually repeats but may differ in a detail not shown here. Equal entries are not always repeated. Results filed as inconclusive are left out. A call without a number means that no potency is given here. A structure can be active in one record and inactive in another. Active and inactive are the calls of the source. Calls come from the whole dose curve; as a rule, active = well fitted curve in the direction sought with a large enough effect in the repeat runs; inconclusive = weak or mixed curves; inactive = no such curve, though single readings can be large; an effect the other way counts as inactive or inconclusive.
Potency is the fitted concentration of half-maximal effect.

One test in a line: Caspase-3/7 induction in HepG2 cells by small molecules, qHTS assay (AID 1346978). Note: nearly all actives have a fitted effect of over 15% in size. Conditions: HepG2 caspase-3/7 activation, Caspase-Glo luminescence, 17 h; series mostly up to 92.4 µM; caspase activation: at the top concentration. Put shortly: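 Wild-type HepG2 cells (2,000/well) were settled 5 h at 37 C, 5% CO2, then exposed to compounds in DMSO for 17 h. Caspase-3/7 activity was read by luminescence 30 min after adding Caspase-Glo 3/7 reagent at room temperature.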
Take `COP(=O)(OC)OC`: the Potency result is “inactive”.
`Cc1ccc(OP(=O)(Oc2ccc(C)cc2)Oc2ccc(C)cc2)cc1`: the Potency was 967 nM (active) and inactive.
For `CC(C)(OOC(C)(C)c1ccccc1)c1ccccc1`, the Potency entry is “inactive”.
With `C#C[C@]1(O)CC[C@H]2[C@@H]3CCC4=CC(=O)CC[C@]4(C)[C@H]3CC[C@@]21C`, the Potency entry is “inactive”.
With `CCOCN(C(=O)CCl)c1c(C)cccc1CC`, the Potency entry is “inactive”.
As for `Cc1ccccc1[N+](=O)[O-]`, the Potency result is “inactive”.
With `c1cc(OCC2CO2)ccc1Cc1ccc(OCC2CO2)cc1` (configuration not stated), the Potency entry was “inactive”.
On to `O=Cc1ccco1`, for which the Potency entry was “inactive”.
Consider `CCOc1cc(C=O)ccc1O`, for which the Potency result was “inactive”.
Regarding `Nc1ccc(Cl)c(Cl)c1`, the Potency entry was “inactive”.
For `CCC(CC)Nc1c([N+](=O)[O-])cc(C)c(C)c1[N+](=O)[O-]`, the Potency result is “inactive”.
Still for that read-out and setting: the result for `COc1ccc(C=O)cc1` reads “inactive”.
Turning to `CCCCNC(=O)n1c(NC(=O)OC)nc2ccccc21`, the Potency is 6.08 µM (active) and inactive.
On to `c1ccc(NNc2ccccc2)cc1`, for which the Potency entry was “inactive”.
For the compound `Cc1c(COC(=O)[C@@H]2[C@H](/C=C(\Cl)C(F)(F)F)C2(C)C)cccc1-c1ccccc1`, the Potency entry is “inactive”.
Consider `CCCCCCCCCCCOC(=O)c1ccccc1C(=O)OCCCCCCCCCCC`, for which the Potency entry is “inactive”.
Turning to `N#CC(Br)Br`, the Potency result was “inactive”.
`CCOC(=O)C(C)OC(=O)c1cc(Oc2ccc(C(F)(F)F)cc2Cl)ccc1[N+](=O)[O-]` (configuration not stated): the Potency result was “inactive”.
Still for that read-out and setting: the result for `CCCCC(CC)COC(=O)c1ccc(C(=O)OCC(CC)CCCC)c(C(=O)OCC(CC)CCCC)c1` (configuration not stated) reads “inactive”; that for `c1ccc(P(c2ccccc2)c2ccccc2)cc1`, “inactive”.
`NNC(=S)NN`: the Potency entry was “inactive”.
For `O=P(O)(O)CCCl`, the Potency entry was “inactive”.
With `N#Cc1cc(Br)c(O)c(Br)c1`, the Potency result is “inactive”.

A further test in a line: Caspase-3/7 induction in CHO-K1 cells by small molecules, qHTS cell viability counter screen (AID 1346979). Note: nearly all actives have a fitted effect of over 35% in size. Particulars: CellTiter-Fluor fluorescence, 17 h; series mostly up to 92.4 µM; activity change, negative = cytotoxicity: at the top concentration. Put shortly: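 Seeding: 1,500 CHO-K1 cells/well. Rest: 5hr, 37C. Treatment: compounds in DMSO, 16hr. Read: CellTiter-Fluor, 1hr, fluorescence.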
As to `COP(=O)(OC)OC`, the Potency was 30.9 µM (active) and inactive.
Regarding `Cc1ccc(OP(=O)(Oc2ccc(C)cc2)Oc2ccc(C)cc2)cc1`, the Potency was 27.3 µM (active) and inactive.
`CCC(C)(c1ccc(O)cc1)c1ccc(O)cc1`: the Potency is 61.1 µM (active).
Take `O=C(O)C(F)(F)C(F)(F)C(F)(F)C(F)(F)C(F)(F)C(F)(F)C(F)(F)F`: the Potency result was “inactive”.
`c1ccc(-c2cccc(-c3ccccc3)c2)cc1`: the Potency entry was “inactive”.
Still for that read-out and setting: the result for `CC(C)(OOC(C)(C)c1ccccc1)c1ccccc1` reads “inactive”.
On to `O=C(NC(=O)c1c(F)cccc1F)Nc1ccc(Cl)cc1`, for which the Potency entry was “inactive”.
For `C#C[C@]1(O)CC[C@H]2[C@@H]3CCC4=CC(=O)CC[C@]4(C)[C@H]3CC[C@@]21C`, the Potency entry was “inactive”.
`CCOCN(C(=O)CCl)c1c(C)cccc1CC`: the Potency is 57.7 µM (active).
On to `Nc1ccncc1`, for which the Potency entry was “inactive”.
As for `Cc1ccccc1[N+](=O)[O-]`, the Potency entry is “inactive”.
For the compound `O=Cc1ccco1`, the “activity change, negative = cytotoxicity” value was 11.3% (inactive).
As to `CCOc1cc(C=O)ccc1O`, the Potency result is “inactive”.
Consider `Nc1ccc(Cl)c(Cl)c1`, for which the Potency entry was “inactive”.
As for `CCC(CC)Nc1c([N+](=O)[O-])cc(C)c(C)c1[N+](=O)[O-]`, the Potency result was “inactive”.
Consider `COc1ccc(C=O)cc1`, for which the Potency result is “inactive”.
For `CCCCNC(=O)n1c(NC(=O)OC)nc2ccccc21`, the Potency was 30.6 µM (active).
The same measure, in the same setting: the result for `c1ccc(NNc2ccccc2)cc1` reads “inactive”.
Regarding `CCCCCCCCC(=O)NCc1ccc(O)c(OC)c1`, the “activity change, negative = cytotoxicity” value was 5.44% [at 42.5 µM] (inactive).
As to `Cc1c(COC(=O)[C@@H]2[C@H](/C=C(\Cl)C(F)(F)F)C2(C)C)cccc1-c1ccccc1`, the Potency is 43.1 µM (active).
For `CC(C)c1ccc(CO)cc1`, the Potency result was “inactive”.
Consider `CCCCCCCCCCCOC(=O)c1ccccc1C(=O)OCCCCCCCCCCC`, for which the “activity change, negative = cytotoxicity” value was 3.43% (inactive).
As to `N#CC(Br)Br`, the Potency result was “inactive”.
On the same count and under the same terms, the entry for `COc1ccc(C(CN(C)C)C2(O)CCCCC2)cc1` (configuration not stated) is “inactive”.
Turning to `C=CCN(CC=C)C(=O)C(Cl)Cl`, the Potency result was “inactive”.
As for `CCCCC(CC)COC(=O)c1ccc(C(=O)OCC(CC)CCCC)c(C(=O)OCC(CC)CCCC)c1` (configuration not stated), the Potency entry is “inactive”.
For `c1ccc(P(c2ccccc2)c2ccccc2)cc1`, the Potency entry was “inactive”.
With `Oc1c(Cl)c(Cl)c(Cl)c(Cl)c1Cl`, the “activity change, negative = cytotoxicity” value is -5.67% [at 42.5 µM] (inactive).
In the case of `O=P(O)(O)CCCl`, the Potency result is “inactive”.
For the compound `Nc1ccc(-c2ccccc2)cc1`, the Potency was 56 µM (active) and inactive.
As for `Cc1ccc2c(c1N)C(=O)c1ccccc1C2=O`, the Potency is 48 µM (active) and 54.5 µM (active).

Another test in a line: Caspase-3/7 induction in CHO-K1 cells by small molecules, qHTS assay (AID 1346980). Note: nearly all actives have a fitted effect of over 15% in size. Conditions: CHO-K1 caspase-3/7 induction, Caspase-Glo luminescence, 17 h; series mostly up to 92.4 µM; caspase-3/7 activation: at the top concentration. The method in brief: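 Wild-type cells were seeded at 1,500 per well and settled 5 hr at 37 C, 5% CO2, then exposed to DMSO-dissolved compounds for 17 hr. Caspase-Glo 3/7 reagent was added, and luminescence was read after 30min at room temperature.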
Background: In qHTS, concentration-response curves come from the screen itself.
In the case of `COP(=O)(OC)OC`, the Potency entry is “inactive”.
Regarding `Cc1ccc(OP(=O)(Oc2ccc(C)cc2)Oc2ccc(C)cc2)cc1`, the Potency entry is “inactive”.
For the compound `CCC(C)(c1ccc(O)cc1)c1ccc(O)cc1`, the Potency entry is “inactive”.
As to `O=C(O)C(F)(F)C(F)(F)C(F)(F)C(F)(F)C(F)(F)C(F)(F)C(F)(F)F`, the Potency result is “inactive”.
For the compound `c1ccc(-c2cccc(-c3ccccc3)c2)cc1`, the Potency entry is “inactive”.
Take `CC(C)(OOC(C)(C)c1ccccc1)c1ccccc1`: the Potency entry is “inactive”.
Take `CCOc1cc(Oc2ccc(C(F)(F)F)cc2Cl)ccc1[N+](=O)[O-]`: the Potency entry was “inactive”.
For `O=C(NC(=O)c1c(F)cccc1F)Nc1ccc(Cl)cc1`, the Potency entry was “inactive”.
With `C#C[C@]1(O)CC[C@H]2[C@@H]3CCC4=CC(=O)CC[C@]4(C)[C@H]3CC[C@@]21C`, the Potency result is “inactive”.
`CCOCN(C(=O)CCl)c1c(C)cccc1CC`: the Potency entry is “inactive”.
In the case of `Nc1ccncc1`, the Potency result is “inactive”.
Consider `Cc1ccccc1[N+](=O)[O-]`, for which the Potency result was “inactive”.
Take `c1cc(OCC2CO2)ccc1Cc1ccc(OCC2CO2)cc1` (configuration not stated): the Potency entry was “inactive”.
Turning to `O=Cc1ccco1`, the “caspase-3/7 activation” value is 0.132% (inactive).
In the case of `CCOc1cc(C=O)ccc1O`, the Potency result was “inactive”.
On to `Nc1ccc(Cl)c(Cl)c1`, for which the Potency entry was “inactive”.
As for `CCC(CC)Nc1c([N+](=O)[O-])cc(C)c(C)c1[N+](=O)[O-]`, the Potency entry is “inactive”.
As for `COc1ccc(C=O)cc1`, the Potency entry was “inactive”.
Same read-out and setting: the result for `CCCCNC(=O)n1c(NC(=O)OC)nc2ccccc21` reads “inactive”; that for `c1ccc(NNc2ccccc2)cc1`, “inactive”; that for `CC1(C)C(C=C(Cl)Cl)C1C(=O)OC(C#N)c1cccc(Oc2ccccc2)c1` (configuration not stated), “inactive”.
Regarding `CCCCCCCCC(=O)NCc1ccc(O)c(OC)c1`, the Potency result was “inactive”.
On to `Cc1c(COC(=O)[C@@H]2[C@H](/C=C(\Cl)C(F)(F)F)C2(C)C)cccc1-c1ccccc1`, for which the Potency entry was “inactive”.
As for `CC(C)c1ccc(CO)cc1`, the Potency entry is “inactive”.
On to `CCCCCCCCCCCOC(=O)c1ccccc1C(=O)OCCCCCCCCCCC`, for which the Potency entry is “inactive”.
For the compound `N#CC(Br)Br`, the Potency result is “inactive”.
On the same count and under the same terms, the entry for `COc1ccc(C(CN(C)C)C2(O)CCCCC2)cc1` (configuration not stated) is “inactive”; for `C=CCN(CC=C)C(=O)C(Cl)Cl` it is “inactive”; for `CCOC(=O)C(C)OC(=O)c1cc(Oc2ccc(C(F)(F)F)cc2Cl)ccc1[N+](=O)[O-]` (configuration not stated) it is “inactive”.
As to `CCCCC(CC)COC(=O)c1ccc(C(=O)OCC(CC)CCCC)c(C(=O)OCC(CC)CCCC)c1` (configuration not stated), the Potency entry was “inactive”.
`c1ccc(P(c2ccccc2)c2ccccc2)cc1`: the Potency result was “inactive”.
Regarding `Oc1c(Cl)c(Cl)c(Cl)c(Cl)c1Cl`, the Potency entry was “inactive”.
With `Oc1cc(Cl)c(Cl)cc1Cl`, the Potency entry was “inactive”.
Take `NNC(=S)NN`: the Potency is 56 µM (active) and inactive.
Same read-out and setting: the entry for `O=P(O)(O)CCCl` is “inactive”.
Turning to `Nc1ccc(-c2ccccc2)cc1`, the Potency result is “inactive”.
For the compound `N#Cc1cc(Br)c(O)c(Br)c1`, the Potency entry is “inactive”.
For the compound `Cc1ccc2c(c1N)C(=O)c1ccccc1C2=O`, the Potency result was “inactive”.

The values above are taken from PubChem BioAssay (Tox21).
